From PubChem BioAssay AID588852 (The Scripps Research Institute Molecular Screening Center, 2011)
In all, about 360,000 compounds went through this assay and about 4,600 (1.3%) were called active.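 Rule for the calls: active = percent inhibition above its own plate's cutoff, namely the mean of that plate's compound wells plus 3 SD; inactive = the rest.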 The sample as a whole holds a higher share of actives than the screen did.

Target: Muscarinic acetylcholine receptor M1 (Homo sapiens) (UniProt P11229)
Test: human M1 muscarinic receptor antagonists, primary screen, CHO-K1 cells, Fluo-8 calcium fluorescence, 1536-well (AID 588852);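 note: peak over basal fluorescence ratio during 140 s after agonist addition; 0% = ACh EC80 plus DMSO and 100% = DMSO alone without agonist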
Conditions: CHO-K1 hM1, Fluo-8 calcium fluorescence, ACh EC80 antagonist; at 3 µM; hits give high values

Sequence of Muscarinic acetylcholine receptor M1 (Homo sapiens) (P11229 whole entry, looked up): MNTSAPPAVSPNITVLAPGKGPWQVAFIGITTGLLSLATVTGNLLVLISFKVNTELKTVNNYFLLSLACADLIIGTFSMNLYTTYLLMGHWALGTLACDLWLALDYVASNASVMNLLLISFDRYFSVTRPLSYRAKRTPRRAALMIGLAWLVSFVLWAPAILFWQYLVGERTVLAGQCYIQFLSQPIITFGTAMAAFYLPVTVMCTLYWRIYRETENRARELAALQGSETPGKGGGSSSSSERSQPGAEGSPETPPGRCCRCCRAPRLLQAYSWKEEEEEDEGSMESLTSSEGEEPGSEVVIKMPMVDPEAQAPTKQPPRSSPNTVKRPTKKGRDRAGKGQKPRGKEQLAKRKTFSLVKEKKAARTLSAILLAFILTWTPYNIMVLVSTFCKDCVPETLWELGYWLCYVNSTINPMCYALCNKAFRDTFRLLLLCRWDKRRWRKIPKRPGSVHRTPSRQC

SMILES | inhibition
COC1C(O)C(C)OC(OC2CCC3(C=O)C(CCC4C3CCC3(C)C(C5=CC(=O)OC5)CCC43O)C2)C1O (stereo not given) | -8.54% (inactive)
Cc1ccc(CN2CCCC(C(=O)c3ccc4c(c3)OCO4)C2)cc1C (stereo not given) | 84.4% (active)
Cc1cc(=O)oc2c(C)c(OCC(=O)N3CCN(Cc4ccc5c(c4)OCO5)CC3)ccc12 | -1.03% (inactive)
NC(=O)Nc1cccc(C(F)(F)F)c1 | -7.02% (inactive)
COc1cc(C(=O)N2Cc3ccc(Br)cc3-n3nncc3C2)cc(OC)c1OC | 1.07% (inactive)
CCOP(=O)(OCC)C(NC(=O)NC)C(N)=O (stereo not given) | -7.67% (inactive)
Cc1nn(Cc2ccccc2Cl)c(Cl)c1C(=O)OC(C(=O)NC(N)=O)C(C)C (stereo not given) | -7.79% (inactive)
CSCCC(c1nnnn1C(C)(C)C)N1CCC(n2c(=O)[nH]c3ccccc32)CC1 (stereo not given) | -5.89% (inactive)
CCOC(=O)CNC(=O)N1Cc2cc(N3CCCCC3)ccc2-n2nncc2C1 | -0.57% (inactive)
CCOC(=O)C1SC2(C(F)(F)C(F)F)CC1(O)c1c(c(OC)c3occc3c1OC)O2 (stereo not given) | 46.3% (active)
c1ccc(C(CN2CCCCC2)c2ccccc2)cc1 | 50% (active)
CC(C)Oc1cccc(C(=O)C2CCCN(C3CCOCC3)C2)c1 (stereo not given) | 62.5% (active)
O=c1[nH]c2ccccc2n1C1CCN(C(c2ccccc2)c2nnnn2Cc2ccccc2)CC1 (stereo not given) | -3.28% (inactive)
CC(C(=O)Nc1ccc(Cl)cc1Cl)N1CC=C(c2ccccc2)CC1 (stereo not given) | 18.7% (inactive)
CCOC(=O)C1(Cc2ccc(Cl)cc2)CCN(C(C)CCn2cccn2)CC1 (stereo not given) | 22.2% (inactive)
CCOC(=O)C1(c2ccccc2)CCN(CC(O)c2ccc(NC(C)=O)cc2)CC1 (stereo not given) | -8.72% (inactive)
OC(CNC1CCCCC1)c1ccccc1 (stereo not given) | -2.05% (inactive)
c1ccc(CCN2CCC3(CC2)OCCO3)cc1 | -10% (inactive)
COc1cccc(C(c2nnnn2-c2ccc3c(c2)OCCO3)N2CCC3(CC2)C(=O)NCN3c2ccccc2)c1OC (stereo not given) | -16.2% (inactive)
O=C(NC1CCCCC1)N1Cc2cc(N3CCCCC3)ccc2-n2nncc2C1 | 6.05% (inactive)
CC(C)(C)[C@]1(O)C[C@@H]2OC(=O)C[C@@]23C(=O)O[C@@H]2OC(=O)[C@H](O)[C@]213 | -3.8% (inactive)
COc1ccc(-c2nc(CS(=O)CC(=O)N3CCC4(CC3)OCCO4)c(C)o2)cc1 (stereo not given) | -12.6% (inactive)

SMILES | inhibition
CC(=O)NCC1=C(c2ccc3ccccc3c2)C[C@@H]2CC[C@H]1N2Cc1ccco1 | -9.51% (inactive)
CC(CC(C#N)(c1ccccc1)c1ccccc1)N1CCCCC1 (stereo not given) | 75.2% (active)
CCn1cc(CN2CCCC(C(=O)c3cccc(C(F)(F)F)c3)C2)cn1 (stereo not given) | 30.8% (inactive)
CC(C)Nc1nc(Cl)nc(NC(C)C)n1 | -4.88% (inactive)
CSc1ccc(C(=O)C2CCCN(Cc3ccn[nH]3)C2)cc1 (stereo not given) | 62.7% (active)
Cc1ccsc1C(=O)C1CCCN(Cc2ccc(O)cc2)C1 (stereo not given) | 7.02% (inactive)
COC(=O)C1=C(c2cccc(OCc3ccccc3)c2)C[C@@H]2CC[C@H]1N2C(=O)NNCc1ccccc1 | 18.8% (inactive)
Cn1c(O)c(C(=Nc2ccc(F)cc2)c2ccccc2)c(=O)n(C)c1=O | -7.87% (inactive)
O=C(COc1ccc2ccccc2c1)N1CCN(Cc2ccncc2)CC1 | 14.5% (inactive)
C=CCN1C(=O)NC(=O)/C(=C/c2ccc(OCC(=O)Nc3ccc(C)cc3)cc2)C1=O | -8.3% (inactive)
CCCCCCCCCCCCn1ccc(=N)cc1 | 89.2% (active)
COC(=O)C1=C(c2ccc(-c3ccccc3)c(F)c2)C[C@@H]2CC[C@H]1N2C(=O)NCc1ccc(F)cc1 | 1.14% (inactive)
COC(=O)C1=C(c2ccccc2)C[C@@H]2CC[C@H]1N2C(=O)N1CCCCC1 | -1.18% (inactive)
O=C(Nc1cccc(OC(=O)N2CCCCC2)c1)N1CCOCC1 | 12.4% (inactive)
O=C(N/N=C/c1c(O)n(C2CC2)c(=S)[nH]c1=O)c1ccccc1 | -8.31% (inactive)
O=c1[nH]c2ccccc2n1C1CCN(C(c2ccnc3ccccc23)c2nnnn2Cc2ccccc2)CC1 (stereo not given) | 4.78% (inactive)
CCN(CC)P(=O)(Oc1cccc(C)c1)N(CC)CC | -22.1% (inactive)
CC1CCCCN1Cc1cccnc1 (stereo not given) | 3.5% (inactive)
CSc1nc2ccc(C)cc2c(=O)n1-c1cccnc1 | -6.09% (inactive)
COc1ccc(C2NCc3ccc4c(c3-n3cccc32)OCO4)cc1OC (stereo not given) | -9.71% (inactive)
O=C(Cc1ccccc1)N1CCN(C2CCCCCC2)CC1 | -0.63% (inactive)
O=C(OCCN1CCOCC1)C1(c2ccccc2)CCCC1 | 35.5% (active)

SMILES | inhibition
CCCCC(=O)N/N=C/c1c(O)n(CC)c(=S)n(CC)c1=O | -7.53% (inactive)
COC(=O)C(c1ccccc1)N1CCCCCC1 (stereo not given) | -0.1% (inactive)
COc1cccc(CN2CCCC(C(=O)c3ccccc3SC)C2)c1O (stereo not given) | 23.3% (inactive)
CC12CCC3C(CCC4CC(=O)CCC43C)C1CC(=NO)C2=O (stereo not given) | -2.57% (inactive)
COc1ccc(-n2nnnc2C(c2cccc3ccccc23)N2CCC(n3c(=O)[nH]c4ccccc43)CC2)cc1 (stereo not given) | 103% (active)
CC1(C)C(c2ccccc2)=NC(c2cccnc2)=[N+]1[O-] | -21% (inactive)
S=C(NCCc1ccccc1)N1Cc2cc(N3CCOCC3)ccc2-n2nncc2C1 | -7.43% (inactive)
CCOc1ccc(CN(CCCl)CCCl)cc1C(=O)OC | -7.91% (inactive)
Clc1ccc2nc3c(c(-c4ccccc4)c2c1)CNCC3 | 5.52% (inactive)
COC(=O)C1=C(c2ccccc2OCc2ccccc2)C[C@@H]2CC[C@H]1N2C(=O)NCc1ccc(OC)cc1 | 18.3% (inactive)
CC1CCCN1CCC(C(N)=O)(c1ccccc1)c1ccccc1 (stereo not given) | 98.5% (active)
CC[N+]1(C)CCCC(OC(=O)C(O)(c2ccccc2)c2ccccc2)C1 (stereo not given) | 97.3% (active)
COC(=O)CN1C(=O)C2(C(C(=O)OC)=C(N)Oc3ccccc32)C2=C1CC(C)(C)CC2=O (stereo not given) | -6.88% (inactive)
O=C(c1cc2nc(-c3ccccc3)cc(-c3ccccc3)n2n1)N1CCC2(CC1)OCCO2 | -31% (inactive)
Cc1cc(OCc2cc(C(=O)O)oc2C)c2c3c(c(=O)oc2c1)CCCC3 | -3.16% (inactive)
CC(=NCc1ccc2c(c1)OCO2)c1c(O)[nH]c(=O)[nH]c1=O | -24.2% (inactive)
COc1ccc(C(=O)C2CCCN(Cc3ccc(C)s3)C2)cc1OC (stereo not given) | 52.6% (active)
CCOc1cccc(=NC2CCCCC2)c2c(C)[nH]c(C)c12 | -4.64% (inactive)
COc1cccc(C(=O)N2C[C@H]3C[C@@H](C2)c2cccc(=O)n2C3)c1 | -17.6% (inactive)
Cc1ccc2c(c1)C1CN(C)CCC1N2C(=O)Cn1nnc(-c2ccccc2F)n1 (stereo not given) | 5.84% (inactive)
CCCC[N+]1(C)C2CC(OC(=O)C(CO)c3ccccc3)CC1C1OC12 (stereo not given) | 85.3% (active)
